# DPM-DC inhibit – S. pneumoniae DPM-DC inhibitors, primary screen, biochemical, PK/LDH-coupled NADH fluorescence; 65,000 tested, 0.49% active; diphosphomevalonate decarboxylase (Streptococcus pneumoniae D39); calls only at 10 µM; purified DPM-DC;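 active = the 320 compounds with the highest percent inhibition in the single-dose primary screen, excluding strongly autofluorescent ones, cut at about 32% in these data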;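 note: kinetic rate of NADH fluorescence loss reporting ADP formed by the decarboxylase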
# A340 absorber – compound light absorbance at 340 nm, profiling panel, artefact control, biochemical, MLSMR library, data from PS, PMK, MK assays; compound absorbance at 340 nm, fold over control; fold change at 10 µM; 65,000 tested, under 10 active;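 active = at 10 µM dose, initial 340 nm absorbance at least 2 fold that of control wells; inactive = change under 2 fold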;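 note: initial absorbance extrapolated from kinetic A340 decline of NADH oxidation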
# Autofluor 339 – intrinsic fluorescence of library compounds, ex339/em460 – biochemical, MLSMR library, data from DPM-DC assay, artefact control, profiling panel | compound autofluorescence, ex339/em460 nm, NADH buffer; stronger effect = higher value; 1 = no-compound wells, NADH background | fluorescence fold increase at 10 µM | 65,000 tested, 5.5% active | AID 709, 2007;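 active = at 10 µM, mean starting fluorescence two-fold or more over control wells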;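 note: signal is the first read of a kinetic run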
# NADH coupling – inhibitors of PK/LDH coupling enzymes, profiling panel, artefact control, biochemical, MLSMR library; coupled PK/LDH NADH assays, four targets; IC50, µM (top dose mostly 10 µM); 65,000 tested, 0.02% active; AID 774, 2007;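 active = single-dose screening hits from any of four coupled enzyme assays that gave an IC50 when retested across doses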;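 note: the DPM-DC format reads NADH fluorescence rather than 340 nm absorbance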
# MK inhibit – S. pneumoniae MK inhibitors, primary screen, biochemical, PK/LDH-coupled NADH absorbance; inhibition, % at 10 µM; AID 555, 2006; 65,000 tested, 0.48% active; purified MK, PK/LDH-coupled NADH absorbance 340 nm;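 active = ranked among the strongest by inhibition in the single 10 µM screen, a fixed top-ranked set picked for dose follow-up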
# PMK inhibit – S. pneumoniae PMK inhibitors, primary screen, biochemical, mevalonate pathway, pilot trial included | inhibition, % at 10 µM | phosphomevalonate kinase (Streptococcus pneumoniae D39) | purified PMK, PK/LDH-coupled NADH absorbance 340 nm | 65,000 tested, 0.49% active;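 active = top-ranked compounds by inhibition in the single 10 µM screen, taking a fixed number of the strongest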
# Numbers stand for hits; n = inactive; x = no result shown; + = active, no number; [ ] = another dose, or the depositor's remark. The list is not random: actives were taken first. Their share in the collection is about 6.8%.
SMILES,DPM-DC inhibit,A340 absorber,Autofluor 339,NADH coupling,MK inhibit,PMK inhibit
CCOC(=O)c1[nH]c2cc3c(cc2c1NC(=O)CN1CC(C)CC(C)C1)OCO3 (stereo not given),x,n,2.4,n,n,n
Clc1ccc(SCCn2ccnc2)cc1,n,n,n,n,41,n
COc1ccc(Oc2c(C)oc3c(CN(C)C)c(O)ccc3c2=O)cc1,x,n,3.92,n,n,n
Cc1ccc(Cn2ncc3c(N4CCN(c5ccccc5C)CC4)ncnc32)cc1,n,n,n,n,n,n
Fc1ccc2c(Cl)c(-c3nnc(-c4cccs4)o3)sc2c1,x,n,3.65,n,n,n
CCc1nn(C(C)C(=O)N2CCc3ccccc3C2)c(=O)c2cc3occc3n12 (stereo not given),n,n,n,n,n,n
CCN(CC)c1ccc(C2C(C(=O)OC)=C(C)NC(C)=C2C(=O)OC)cc1,n,n,n,n,n,n
CCOC(=O)c1c(C)n(OCc2ccccc2)c2ccc3c(no[n+]3[O-])c12,+,n,n,n,n,n
CC1CCN(CC(O)COC2CCC(C(C)(C)C)CC2)CC1 (stereo not given),n,n,n,n,n,n
COc1cccc(OC)c1OCC(O)CN1CCN(c2ccccc2)CC1 (stereo not given),n,n,n,n,n,28.0
O=C(c1ccc(N2CCOCC2)nc1)N1CCOCC1,n,n,n,n,n,n
CCCNC(=O)N1CCN(c2nc(C(C)C)c3c(c2C#N)CC(C)(C)OC3)CC1,n,n,n,n,n,n
CC1(C)CC(n2c(NCCO)nc3c(c2=O)C2(CCCC2)Cc2ccccc2-3)CCO1 (stereo not given),x,n,2,n,n,n
COC(=O)C1=C(C)NC(C)=C(C(=O)OC)C1c1cc2cc(C)ccc2[nH]c1=O,n,n,2.73,n,n,n
COc1ccc(-c2nnc(-c3cccnc3)o2)cc1OC,n,n,n,n,n,n
CC1(C)Cc2c(C#N)c(N3CCN(C(=O)c4ccco4)CC3)nc(Cc3ccccc3)c2CO1,x,n,2.2,n,n,n
CCCCNC(=O)c1cc2c(=O)n3cccc(C)c3nc2n(Cc2ccccc2)c1=N,x,n,3.99,n,n,n
COC(=O)C1=C(N)Oc2cc(C)n(CCCn3ccnc3)c(=O)c2C1c1cccc(Cl)c1 (stereo not given),n,n,n,n,n,n
O=c1cccccc1NCc1ccccc1,+,n,n,n,n,n
Cc1sc(NC(=O)CSc2nc(N)n(CC(=O)c3ccccc3)n2)c(C#N)c1C,n,n,n,n,n,n
O=C(NCC1COc2ccccc2O1)C1CCC(CNc2c(N3CCCCC3)c(=O)c2=O)CC1 (stereo not given),n,n,n,n,n,n
Fc1cc2nc(-c3ccncc3)[nH]c2cc1F,x,n,2.17,n,n,n
O=C(Nc1cccc2ccccc12)c1cnccn1,n,n,n,n,n,25
c1ccc(CCn2nnnc2CN2CCc3ccccc32)cc1,n,n,n,n,n,n
Cc1cc(N2CCN(C)CC2)nc2ccc(NC(=O)c3ccc4c(c3)OCO4)cc12,n,n,n,n,n,n
SMILES,DPM-DC inhibit,A340 absorber,Autofluor 339,NADH coupling,MK inhibit,PMK inhibit
Cc1ccc(-c2nnc(SCC(=O)O)n2N)cc1,n,n,n,n,n,n
CC1CN(C2CCN(S(=O)(=O)c3ccc4ccccc4c3)CC2)CC(C)O1 (stereo not given),n,n,n,n,n,n
Cc1cc(C)n2cc(CSC3=NCCS3)nc2n1,x,n,4.8,n,n,n
COC(=O)c1cc(OC)c(OC)cc1NC(=O)c1ccccc1,x,n,2.17,n,n,n
O=C(NCc1ccco1)c1ccc2c(=O)n(CCC3=CCCCC3)c(=O)[nH]c2c1,n,n,n,n,n,n
N#Cc1c(-c2cccnc2)c2c([nH]c1=S)CCCC2,+,n,n,n,80,n
COc1cccc2cc(C(=O)NCC3CCCO3)c(=O)oc12 (stereo not given),n,n,n,n,n,n
CC1OC(Nc2cccc3ccccc23)C(O)C(O)C1O (stereo not given),x,n,2.1,n,n,n
CC(C)NC(=O)c1ccccc1NC(=O)CN(c1ccc2c(c1)OCO2)S(C)(=O)=O,n,n,n,n,n,n
O=C(c1ccc(N2CCCCS2(=O)=O)cc1)N1CCN(c2ccc(N3CCOCC3)nn2)CC1,x,n,2.1,n,n,n
COC(=O)c1ccc(Cc2ccc(C(=O)OC)o2)o1,n,n,n,n,n,n
N#Cc1nc(-c2ccccc2)oc1NCCN1CCCCC1,x,n,3.77,n,n,n
CN1CCN(CCNC(=O)c2cc3c(=O)n(C)c4ccccc4c3n2C)CC1,+,n,n,n,n,n
O=C(Nc1nc2n(n1)C(c1ccccc1)C=C(c1ccccc1)N2)c1ccco1 (stereo not given),n,n,2.58,n,n,n
CCOC(=O)C1=C(C)NC(C)=C(C(=O)OCC)C1c1cc2ccc(C)cc2[nH]c1=O,+,n,2.18,n,n,n
C=CCNC(=O)C(C#N)c1nc2ccccc2nc1N1CCCCCC1 (stereo not given),x,n,2.3,n,n,n
CCCCn1c2nc3ccccc3nc2c2c(=O)n(C(C)CC)cnc21 (stereo not given),x,n,2.1,n,n,n
CCOc1ccc(C(=O)NCCCN(CC)CC)cc1,n,n,n,n,n,n
COC(=O)c1ccc(CSc2nnc3c(Cl)cc(Cl)cn23)o1,n,n,n,n,n,n
CC(=O)Nc1nc2c(c3c1c(=O)oc1ccccc13)CCCCC2,n,n,n,n,n,n
CCCCn1c(=O)n(C)c(=O)c2c(C(F)(F)F)cc(-c3ccncc3)nc21,x,n,2.11,n,n,n
CC(C)NS(=O)(=O)c1cc(C(=O)O)ccc1Cl,n,n,n,n,n,n
O=C(Nc1nnc(CC(=O)N2CCCC2)s1)c1cnccn1,n,n,n,n,n,n
O=C(Nc1ccc(F)cc1)N(CCCN1CCOCC1)Cc1cc2cc3c(cc2[nH]c1=O)OCCO3,x,n,3.17,n,n,n
CC(=O)c1cccc(NC(=O)N2CCC(c3nnc(SCC(N)=O)n3C)CC2)c1,n,n,n,n,n,n
COc1cc(CN2CCN(c3cccc(C)c3C)CC2)cc(OC)c1O,n,n,n,n,51.0,n
CCn1c(=NC(=O)c2ccc(S(=O)(=O)N3CCOCC3)cc2)sc2cccc(OC)c21,x,n,4.68,n,n,n

# Screening data (PubChem)
